# Results: PubChem BioAssay (NCATS)
# Several values for one entry are separate records, joined by “and”; a condition that tells them apart may be missing. Equal values may be shown once. Inconclusive results are not listed. Activity calls are given as the source filed them. Unless noted, the call rests on the fitted dose curve; in most records, active means well fitted curve in the direction sought with a large enough effect; inconclusive means small, poorly fitted or top-dose-only effect, or another doubt; inactive means no such curve, though single readings can be large; an effect the other way counts as inactive or inconclusive.
# Tests used:
# [1] = Cell Viability - LYMP2-022 (AID 987); further: potency means the concentration at half of the fitted maximal effect; nearly all actives have a fitted effect of over 55% in size
# Outline: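 Luminescent ATP read-out (CellTiter-Glo, 30 min, RT) after 24 hr, 37 C compound exposure of 2500 human lymphoblastoid cells/well in complete medium. Cytotoxicity taken as concentration-dependent ATP loss; AC50 from standard Hill equation.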
# [2] = Cell Viability - LYMP2-024 (AID 988); further: potency means the concentration at half of the fitted maximal effect; nearly all actives have a fitted effect of over 60% in size
# Outline: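 ATP-based luminescence (CellTiter-Glo, 30 min RT) after 24 h compound exposure at 37 C of 2500 lymphoblastoid cells/well; decrease in ATP taken as cytotoxicity. qHTS concentration-response fitted to standard Hill equation for AC50.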
# [3] = Cell Viability - LYMP1-002 - Assay at 24 hr (AID 993); further: potency means the concentration at half of the fitted maximal effect
# Outline: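 CellTiter-Glo luminescence (intracellular ATP) after 24 h compound exposure, 37 C, in LYMP1-002 human lymphoblastoid cells; decreased ATP taken as cytotoxicity. AC50 from standard Hill fit of concentration-response curves.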
# [4] = Cell Viability - LYMP1-002 - Assay at 40 hr (AID 994); further: potency means the concentration at half of the fitted maximal effect; nearly all actives have a fitted effect of over 60% in size
# Outline: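 qHTS cytotoxicity; 2500 cells/well, 5 hr 37 C settle, compound 40 hr 37 C. CellTiter-Glo, 30 min RT, luminescence (ATP). Concentration-response, Hill fit → AC50. Pos. ctrl tetraoctylammonium bromide.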
# [5] = qHTS Assay for Lipid Storage Modulators (AID 1519; calls by dose curve; on activity change, negative = inhibition: on the % scale 0 is the no-effect control and ±100 the full control effect); conditions: Drosophila S3 cells, BODIPY lipid droplet/cell ratio, laser cytometry, cells loaded with oleic acid
# Outline: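 Cells seeded at 5,000 per well were treated with compounds over a concentration series and loaded with oleic acid (400 uM, as added). Lipid droplet fluorescence (488 nm excitation, 500-530 nm channel) was read by laser-scanning cytometry and normalized to 20 uM Triacsin C.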
# [6] = qHTS for differential inhibitors of proliferation of Plasmodium falciparum line W2 (AID 1883); conditions: Potency: Plasmodium falciparum W2 proliferation inhibition;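 further: parasites grown with compound for 72 h before lysis and staining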; further: potency means the concentration at half of the fitted maximal effect;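 on activity change, negative = inhibition: 0% = vehicle wells and -100% = control inhibitor wells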
# [7] = target: Alpha-galactosidase A (Homo sapiens) (UniProt P06280); experiment: Counterscreen for Glucocerebrosidase Inhibitors: qHTS Assay for Human alpha-Galactosidase at pH 4.5 (AID 992); further: 0% is about no effect
# Outline: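 Fluorogenic 4-MU alpha-D-galactoside (80 uM) hydrolysis, 2 nM enzyme, pH 4.5 citrate buffer + 0.005% Tween-20; 20 min RT; NaOH/glycine pH 10 stop; Ex365/Em440. Compounds titrated 0.7 nM–77 uM; Hill-equation AC50.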
# [8] = target: alpha-glucosidase (Oryza sativa, rice) (UniProt Q653V4); experiment: Counterscreen for Glucocerebrosidase Inhibitors: qHTS Assay for Rice alpha-Glucosidase at pH 5.0 (AID 997);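 further: 0% = full activity with enzyme and -100% = basal without enzyme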
# Outline: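 Endpoint fluorogenic assay at pH 5.0: compounds (0.7 nM to 77 uM) titrated against 4 nM rice enzyme and 400 uM 4-MU-alpha-glucoside for 20 min at room temperature; NaOH/glycine stop, read ex 365/em 440 nm, Hill-fitted AC50.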
# [9] = target: DNA repair nuclease/redox regulator APEX1 (Homo sapiens) (UniProt P27695); experiment: qHTS Validation Assay for Inhibitors of the Human Apurinic/apyrimidinic Endonuclease 1 (APE1) (AID 1705;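 further: TAMRA fluorescence gain over two minutes as APE1 cuts a quenched THF abasic duplex; on the % scale 0 is the no-effect control and ±100 the full control effect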)
# Outline: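 Human APE1 was preincubated with compound for 15 min at room temperature, then 50 nM (final) THF-abasic double-stranded DNA substrate bearing 5'-TAMRA and 3'-BHQ-2 was added. Incision-driven fluorescence rise (ex 525/em 598 nm) was read kinetically.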
# [10] = Counterscreen for APE1 Inhibitors: Fluorescent Dye Displacement Validation Assay (AID 1707);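 further: plate controls were ThO with dsDNA and no compound for no effect and ThO without dsDNA for full effect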
# Outline: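 Endpoint fluorescence read at 480 nm excitation / 540 nm emission; DNA-binding compounds lower signal by displacing 250 nM Thiazole Orange from 50 nM dsDNA containing a tetrahydrofuran abasic site, Tris-HCl pH7.5 buffer with NaCl and MgCl2.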
# [11] = target: Endonuclease 4 (Escherichia coli (strain K12)) (UniProt P0A6C1); experiment: Counterscreen for APE1 Inhibitors: qHTS Validation Assay for Inhibitors of Endonuclease IV (AID 1708); further: on the % scale 0 is the no-effect control and ±100 the full control effect
# Outline: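 Read-out: fluorescence rise (ex 525/em 598 nm) from incision of a TAMRA/BHQ-2 double-stranded THF abasic-site substrate (50 nM), measured kinetically; third-minus-first read difference gave reaction progress. Enzyme 2 nM.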
# [12] = qHTS for differential inhibitors of proliferation of Plasmodium falciparum line 7G8 (AID 1815);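 further: parasite growth measured after three days of incubation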; further: potency means the concentration at half of the fitted maximal effect;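 on activity change, negative = inhibition: plate controls were vehicle wells for no effect and reference inhibitor wells for full effect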
# [13] = qHTS for differential inhibitors of proliferation of Plasmodium falciparum line GB4 (AID 1816); conditions: Potency: Plasmodium falciparum GB4 proliferation inhibition;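 further: parasite growth measured after 72 h incubation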; further: potency means the concentration at half of the fitted maximal effect;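 on activity change, negative = inhibition: 0% = vehicle DMSO and -100% = reference inhibitor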
# [14] = qHTS for differential inhibitors of proliferation of Plasmodium falciparum line 3D7 (AID 1876); further: potency means the concentration at half of the fitted maximal effect
# [15] = qHTS for differential inhibitors of proliferation of Plasmodium falciparum line D10 (AID 1877);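 further: parasites grown with compound for 72 h before DNA staining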; further: potency means the concentration at half of the fitted maximal effect;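 on activity change, negative = inhibition: plate controls were vehicle wells for no effect and reference inhibitor wells for full effect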
# [16] = qHTS for differential inhibitors of proliferation of Plasmodium falciparum line Dd2 (AID 1882); conditions: Potency: Plasmodium falciparum Dd2 proliferation inhibition; further: nearly all actives have a fitted effect of over 65% in size; further: potency means the concentration at half of the fitted maximal effect;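 on activity change, negative = inhibition: compound exposure of 72 h on infected erythrocytes; plate controls were DMSO vehicle for no effect and 0.29 µM artemisinin for full effect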
# Outline: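 RBC culture, 0.3% parasitemia / 2.5% Hct final; cpd added by pin tool in DMSO; 72 h, 37 C, 5% CO2; lysis buffer + SYBR Green I, o/n RT dark; FI 485/535; norm. to artemisinin 0.29 uM and DMSO.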
# [17] = measured here: cell count channel max response
# [18] = measured here: lipid channel max response
# Sequence of DNA repair nuclease/redox regulator APEX1 (Homo sapiens) (P27695 whole entry, looked up): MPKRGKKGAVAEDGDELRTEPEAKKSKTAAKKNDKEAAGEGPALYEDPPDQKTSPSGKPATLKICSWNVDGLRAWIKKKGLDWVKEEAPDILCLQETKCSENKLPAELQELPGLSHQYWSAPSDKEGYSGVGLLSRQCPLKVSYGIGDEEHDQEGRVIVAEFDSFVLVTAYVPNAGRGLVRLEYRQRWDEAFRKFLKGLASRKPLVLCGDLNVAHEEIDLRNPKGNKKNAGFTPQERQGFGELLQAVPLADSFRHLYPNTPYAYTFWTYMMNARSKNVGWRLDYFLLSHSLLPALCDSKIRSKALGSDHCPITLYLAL
# Sequence of Alpha-galactosidase A (Homo sapiens) (P06280 whole entry, looked up): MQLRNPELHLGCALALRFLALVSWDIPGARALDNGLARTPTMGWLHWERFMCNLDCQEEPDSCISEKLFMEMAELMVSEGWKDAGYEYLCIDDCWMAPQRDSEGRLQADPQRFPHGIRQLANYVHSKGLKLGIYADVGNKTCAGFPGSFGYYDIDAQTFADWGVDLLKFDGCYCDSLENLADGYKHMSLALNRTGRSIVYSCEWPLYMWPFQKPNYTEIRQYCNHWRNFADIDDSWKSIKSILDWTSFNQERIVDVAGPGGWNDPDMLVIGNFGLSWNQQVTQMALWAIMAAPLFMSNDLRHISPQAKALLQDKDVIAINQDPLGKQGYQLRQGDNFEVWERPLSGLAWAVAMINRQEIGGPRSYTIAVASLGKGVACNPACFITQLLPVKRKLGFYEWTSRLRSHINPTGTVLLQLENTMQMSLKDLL
smiles,measurement,setting,value
COC(=O)C1=C(C)NC(C)=C(C(=O)OC)C1c1ccccc1[N+](=O)[O-],Potency,[1],50.1 µM (active)
same,Potency,[2],39.8 µM (active)
same,Potency,[3],50.1 µM (active)
same,Potency,[4],39.8 µM (active)
same,"activity change, negative = inhibition",[5]; at 25.7 µM (top of the series),-3.56% (inactive)
same,"activity change, negative = inhibition",[5]; at 57.5 µM (top of the series),-18.3% (inactive)
same,max response,[5]; [17],-12.4% and 9.66%
same,max response,[5]; [18],-15.8% and -7.21%
same,Potency,[6],12.6 µM (active)
Clc1ccc(CO/N=C(\Cn2ccnc2)c2ccc(Cl)cc2Cl)c(Cl)c1,"activity change, negative = inhibition",[5]; at 57.5 µM (top of the series),5.8% (inactive)
same,max response,[5]; [17],-2.06%
same,max response,[5]; [18],5.32%
CC(C)[N+](C)(CCC(C(N)=O)(c1ccccc1)c1ccccc1)C(C)C,"activity change, negative = inhibition",[5]; at 25.7 µM (top of the series),-0.769% (inactive)
same,"activity change, negative = inhibition",[5]; at 57.5 µM (top of the series),9.64% (inactive)
same,max response,[5]; [17],-8.79% and 5.39%
same,max response,[5]; [18],-9.77% and 16.5%
NC(=O)CN1CCCC1=O,outcome,[7],inactive
same,outcome,[8],inactive
same,"activity change, negative = inhibition",[5]; at 25.7 µM (top of the series),-1.06% (inactive)
same,"activity change, negative = inhibition",[5]; at 57.5 µM (top of the series),8.11% (inactive)
same,max response,[5]; [17],-2.61% and 10.4%
same,max response,[5]; [18],-4.04% and 22.9%
same,outcome,[9],inactive
same,outcome,[10],inactive
same,outcome,[11],inactive
same,Potency,[12],inactive
same,Potency,[13],inactive
same,Potency,[14],inactive
same,Potency,[15],inactive
same,Potency,[16],inactive
same,Potency,[6],inactive
CCCC(C)C1(CC)C(=O)N=C(S)NC1=O (stereo not drawn),"activity change, negative = inhibition",[5]; at 57.5 µM (top of the series),4.86% (inactive)
same,max response,[5]; [17],-3.79%
same,max response,[5]; [18],1.05%
Clc1ccc(C(OCCN2CCCCC2)c2ccccc2)cc1 (stereo not drawn),"activity change, negative = inhibition",[5]; at 57.5 µM (top of the series),10.4% (inactive)
same,max response,[5]; [17],15.5%
same,max response,[5]; [18],25.9%
CC[C@H]1CN2CCc3cc(OC)c(OC)cc3[C@@H]2C[C@@H]1C[C@H]1NCCc2cc(OC)c(OC)cc21,outcome,[9],inactive
same,Potency,[13],0.0891 µM (active)
same,Potency,[14],79.4 nM (active)
same,Potency,[15],141 nM (active)
same,Potency,[16],112 nM (active)
Cc1ccc(N=CN(C)C=Nc2ccc(C)cc2C)c(C)c1,"activity change, negative = inhibition",[5]; at 57.5 µM (top of the series),14.3% (inactive)
same,max response,[5]; [17],10.9%
same,max response,[5]; [18],26.2%
c1ccc2nc(N3CCNCC3)ccc2c1,outcome,[7],inactive
same,outcome,[8],inactive
same,"activity change, negative = inhibition",[5]; at 25.7 µM (top of the series),-1.91% (inactive)
same,"activity change, negative = inhibition",[5]; at 57.5 µM (top of the series),4.37% (inactive) and 6.17% (inactive)
same,max response,[5]; [17],-6.47% and 8.94% and 1.83%
same,max response,[5]; [18],-9.05% and 14.3% and 11.9%
same,outcome,[9],inactive
same,outcome,[10],inactive
same,Potency,[12],7.94 µM (active)
same,Potency,[13],11.2 µM (active)
same,Potency,[15],inactive
same,Potency,[6],7.08 µM (active)
O=C1CC2(CCCC2)CC(=O)N1CCCCN1CCN(c2ncccn2)CC1,"activity change, negative = inhibition",[5]; at 25.7 µM (top of the series),0.205% (inactive)
same,"activity change, negative = inhibition",[5]; at 57.5 µM (top of the series),-2.21% (inactive)
same,max response,[5]; [17],-26.7% and -71.1%
same,max response,[5]; [18],-24.8% and -67.1%
same,Potency,[12],10 µM (active)
same,Potency,[6],10 µM (active)
OC(c1ccccc1)(c1ccccc1)C1CCNCC1,"activity change, negative = inhibition",[5]; at 25.7 µM (top of the series),-3.2% (inactive)
same,max response,[5]; [17],-4.3%
same,max response,[5]; [18],-6.81%
